This is a sample that favours compounds with a hit; in the whole collection about 3.9% have one here.
p53null 39C tox – selectivity test: cytotoxicity in p53 null cells, nonpermissive temperature; H1299 p53-null (neo) cells, 39C, ATPlite viability, 24 h; Potency, µM (titrated, usually from 46.1 µM), for the others: at the highest dose activity, negative = cell killing, most hits filed as cytotoxic; actives 0.97% (n = 55,000); AID 904;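 further: potency means the concentration at half of the fitted maximal effect; 0% = DMSO only and -100% = full killing by 100 µM tamoxifen; nearly all actives have a fitted effect of over 50% in size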
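Concentration-response (up to 46 uM) was run for 24 h at the nonpermissive 39C on H1299-p53A138V or H1299-neo cells. ATP content was measured with ATPlite luminescence. AC50 values were Hill-modeled after normalizing between DMSO and 100 uM tamoxifen killing.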
HTT-AS act – HTT-AS promoter activation. actives 0.24% (n = 48,000). Potency, µM (series often up to 57.5 µM), without a hit: at the highest dose activity change, positive = activation, most hits filed as activators. HEK293 HTT-AS promoter firefly luciferase reporter, 24 h; response scale: percent change from vehicle, -100% = no light. AID 1508624; further: potency means the concentration at half of the fitted maximal effect; nearly all actives have a fitted effect of over 55% in size
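Luminescence was read after Dual-Glo reagent and a 10 min room-temperature incubation. Values were normalized to vehicle (0% activity) and zero RLU (-100% activity). Reporter HEK293 cells had been exposed to compounds (up to 57.5 uM final) for 24 h.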
HTT prom inh – inhibits huntingtin promoter activity; HEK293 HTT promoter firefly luciferase reporter, 24 h; actives 0.93% (n = 48,000); Potency, µM (titrated, usually from 57.5 µM), inactives show at the highest dose activity change, negative = inhibition, actives largely listed as inhibitors; further: potency means the concentration at half of the fitted maximal effect; nearly all actives have a fitted effect of over 50% in size
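Luminescence was read after Dual-Glo reagent and a 10 min room-temperature incubation. Values were normalized to vehicle (0% activity) and zero RLU (-100% activity). Reporter HEK293 cells had been exposed to compounds (up to 57.5 uM final) for 24 h.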
p53null 32C kill – kills p53 null cells at the permissive temperature | H1299-neo p53 null cells, ATP luminescence, 24 h, 32C | Potency, µM (doses to about 46.1 µM), inactives show at the highest dose activity change, negative = cytotoxicity, hits mostly cytotoxic | actives 0.62% (n = 55,000) | AID 903;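 further: potency means the concentration at half of the fitted maximal effect; 0% = DMSO only and -100% = full killing by 100 µM tamoxifen; nearly all actives have a fitted effect of over 55% in size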
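H1299-neo (p53-null) cells, 600/well, were pre-incubated overnight at 37C, then exposed to compounds at up to 46 uM for 24 hr at 32C. Viability was measured as ATP content by luminescence, and AC50 values came from Hill fits.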
DRV1 agonist – GPR32 (DRV1) agonism, beta-arrestin recruitment; O75388; CHO-K1 GPR32 beta-arrestin PathHunter luminescence, 90 min; zero percent set by DMSO-only wells; activation, % at 76.9 µM; actives 2.5% (n = 48,000); AID 1346428;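 active means activation of at least 60% and not above a set upper limit, about 1 call in 100 departs from these limits; inconclusive means activation of 40% to 60%, or above that upper limit; inactive means activation under 40%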; further: 0% is about no effect
Target sequence (O75388 whole entry, looked up): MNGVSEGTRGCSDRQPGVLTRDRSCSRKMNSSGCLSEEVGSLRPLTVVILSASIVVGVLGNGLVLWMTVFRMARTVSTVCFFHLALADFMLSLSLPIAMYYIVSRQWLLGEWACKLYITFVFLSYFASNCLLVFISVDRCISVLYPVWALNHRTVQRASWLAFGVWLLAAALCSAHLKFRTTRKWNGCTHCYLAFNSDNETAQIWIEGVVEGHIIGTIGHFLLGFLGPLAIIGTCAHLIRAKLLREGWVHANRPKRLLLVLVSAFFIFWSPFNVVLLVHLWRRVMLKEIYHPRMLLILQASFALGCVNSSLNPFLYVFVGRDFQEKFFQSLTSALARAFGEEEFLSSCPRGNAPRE
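Beta-arrestin recruitment read-out: luminescence from complemented beta-Gal in CHO-K1 GPR32 PathHunter cells, measured 1 h after detection reagent at ambient temperature following 90 min compound exposure at 37 °C; DMSO served as basal (EC0) control.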
An asterisk follows results filed as active; ? = inconclusive; nt = no result given; ! = not confirmed by another sample; [ ] = another dose, or the depositor's remark. Unless noted, the call rests on the fitted dose curve; in most records, active means well fitted curve in the direction sought with a large enough effect; inconclusive means small, poorly fitted or top-dose-only effect, or another doubt; inactive means no such curve, though single readings can be large; an effect the other way counts as inactive or inconclusive.

SMILES	p53null 39C tox	HTT-AS act	HTT prom inh	p53null 32C kill	DRV1 agonist
CC(C)(C)Cn1c(N)nc2ccc(-c3[nH]c(C(C)(C)C)nc3-c3ccc(F)cc3)nc21	nt	-31.3%	?	nt	nt
COc1cccc(/C=N/Nc2nnc(C)n2N)c1OCc1ccccc1Cl	17.8µM*	nt	nt	nt	nt
CCOc1ccc(N(C)S(=O)(=O)c2ccc3[nH]cc(C(=O)NCc4ccccc4)c(=O)c3c2)cc1	2.6%	-1.9%	-12.0%	14.6%	0.1
N[C@@]1(C(=O)O)CS(=O)(=O)[C@H]2[C@H](C(=O)O)[C@H]21	nt	-31.2%	-24.0%	nt	nt
CC1(C)S[C@@H]2[C@H](NC(=O)C(c3ccccc3)S(=O)(=O)O)C(=O)N2[C@H]1C(=O)O (some centres not stated)	nt	-4.3%	6.4%	nt	-13.1
CCCCc1ccc(NC(=O)COc2cccc3c(=O)n(C)ccc23)cc1	-6.4%	-42.4%	?	-5.1%	60.2*
CCOC(=O)c1ccc(N2C(=O)c3n[nH]c(-c4cccs4)c3C2c2ccc(OCC)cc2)cc1 (configuration not stated)	70.8%	-42.2%	?	30.4%	-19.0
Cc1ccc(S(=O)(=O)NCCc2nnc3ccc(SCc4ccccc4C)nn23)cc1	15.8µM*	-31.8%	-21.9%	5.2%	-24.8
O=C(N/N=C/c1cccs1)c1ccc(NC(=O)c2ccccc2Cl)cc1	35.8%	nt	nt	nt	nt
CCCNC(=O)c1cnn2c(C)c(Cc3c(C)cc(C)cc3C)c(C)nc12	7.3%	-47.4%	5.01µM*	21.5%	-2.5
Cc1ccccc1N1CC(c2nc3ccccc3n2Cc2ccc(Br)cc2)CC1=O (configuration not stated)	-11.4%	-53.3%	?	-8.4%	91.7*
CCc1ccc(NC(=O)N2CCN(c3nnc(C)c4c(C)n(-c5ccc(Cl)cc5)nc34)CC2)cc1	20µM*	-38.0%	?	?	4.1
NC1CCC(Nc2nc(Nc3ccc(C(=O)N4CCCCC4)cc3)c3ncn(-c4cccc(F)c4)c3n2)CC1 (configuration not stated)	nt	?	4.1%	nt	nt
NCCCC(N)CC(=O)NCC1NC(=O)C(CO)NC(=O)C(N)CNC(=O)C(C2CCN=C(N)N2)NC(=O)C(=CNC(N)=O)NC1=O (configuration not stated)	nt	-1.0%[0.74 µM]	3.1%[0.739 µM]	nt	7.4
CCOC(=O)N1CCc2c(sc(NCc3cccs3)c2C(=O)Nc2ccc(OC)cc2OC)C1	-14.4%	-90.6%	7.94µM*	9.1%	0.7
Cc1ccccc1NCc1cccn1-c1nnc(N2CCC(C)CC2)s1	9.7%	-3.5%	-13.7%	1.0%	-8.1
Cc1nc(N)sc1-c1ccnc(Nc2ccc(N3CCOCC3)cc2)n1	nt	?	-25.7%	nt	nt
C[C@@]1(c2cc(-c3cncnc3)c(F)cc2F)CCSC(N)=N1	nt	-29.1%	?	nt	nt
COCCCNC(=O)c1ccc(Cn2c(=O)c3ccccc3n(CC(=O)Nc3ccc(C)cc3C)c2=O)cc1	6.2%	-4.1%	-8.3%	-2.2%	6.9
O=S(=O)(Nc1ccc2nc(-c3ccc(F)cc3)oc2c1)c1ccccc1	11.1%	4.6%	7.3%	19.0%	?
Cc1cc(C)cc(NC(=O)C2CC(=O)N(c3ccccc3)C2)c1 (configuration not stated)	-22.2%	9.9%	-15.3%	13.0%	118.1*
Cc1ccc(Cn2c(C)c3cnn(CC(=O)N4CCN(c5ccc(F)cc5)CC4)c(=O)c3c2C)cc1	8.7%	-85.5%	14.1µM*	47.5%	-0.2
CCOC(=O)c1ccc(N2C(=O)c3n[nH]c(-c4cccs4)c3C2c2ccc(CC)cc2)cc1 (configuration not stated)	-14.3%	-81.1%	20µM*	73.2%	-17.2
C#Cc1cccc(Nc2ncnc3cc(OC)c(OCCCCCCC(=O)NO)cc23)c1	nt	?	55.3%[116 µM]	nt	nt
Fc1cccc(-c2nc(-c3ccncc3)no2)c1	-2.1%	3.98µM*	40.0%	?	-5.1
SMILES	p53null 39C tox	HTT-AS act	HTT prom inh	p53null 32C kill	DRV1 agonist
O=C(NCc1ccco1)c1c[nH]c2ccc(S(=O)(=O)Nc3ccc(F)cc3F)cc2c1=O	-14.1%	-36.4%	-16.2%	-21.7%	62.8*
Cc1cc(C)n2nc(SCC(=O)Nc3cccc(C(F)(F)F)c3)nc2n1	-10.6%	-33.3%	?	-7.9%	61.5*
NC(=O)[C@@H](CCC(F)(F)F)N(Cc1ccc(-c2ncon2)cc1F)S(=O)(=O)c1ccc(Cl)cc1	nt	-27.7%	-26.7%	nt	nt
COC(=O)c1c(SCC(=O)Nc2cc(F)ccc2F)[nH]c2ccc(C)cc2c1=O	?	18.1%	-2.2%	?	-19.7
CC(C)Cc1ccc(S(=O)(=O)N2CCC(c3ccncc3)CC2)cc1	?	-79.8%	15.8µM*	?	10.2
Cc1ccc(NC(=O)n2ncc3c(C)cccc32)c(C)c1	-6.7%	7.08µM*	55.6%	2.3%	-18.9
COc1cc(-c2nc3cccc(C)n3c2Nc2ccc3c(c2)OCCO3)ccc1O	-8.2%	-5.8%	2.0%	18.1%	61.2*
OCc1cc(C(O)CNCCCCCCOCCCCc2ccccc2)ccc1O (configuration not stated)	nt	-13.3%	-8.2%	nt	107.7*!
COc1ccc(Nc2c3c(nc4ccccc24)CCC3)cc1Cl	?	-42.6%	?	-1.1%	-14.1
O=S(=O)(N=Cc1c(O)ccc2ccccc12)c1cccs1	nt	29.0%	13.2%	nt	nt
Cc1ccccc1C(C(=O)NC1CCCCC1)N(C(=O)CNc1ccc(C#N)cc1)c1cccc(F)c1 (configuration not stated)	nt	0.4%	7.2%	nt	nt
Cc1cccc(N2CCN(C(=O)c3cc4c(=O)[nH]c5ccc(C)cc5c4s3)CC2C)c1 (configuration not stated)	-6.1%	-68.2%	12.6µM*	6.2%	-2.6
COc1ccccc1-c1cc2nc(C)c(CCC(=O)Nc3cc(C)ccc3C)c(C)n2n1	-15.4%	-43.5%	?	-0.4%	9.1
COc1cccc(C2=CC(c3ccccc3F)n3c(nc4ccccc43)N2)c1 (configuration not stated)	?	?	24.5%	11.2µM*	-26.6
CCOc1cc2ncc(C#N)c(Nc3ccc(OCc4ccccn4)c(Cl)c3)c2cc1NC(=O)C=CCN(C)C	nt	-24.4%	-27.0%	nt	nt

Screens as filed in PubChem BioAssay.
